{"source": "PubChem BioAssay (NCI)", "note": "Where “and” joins values, the source holds several entries; their conditions need not be identical. Equal entries are not always repeated. This is part of a sample that, as a whole, favours compounds with a hit. Of some 83,000 tested, about 20% had one in any assay.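 Plates (96-well) were seeded with cells, treated with compound at one concentration, and incubated for 48 hours before percent growth was determined.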 Unmarked numbers belong to inactive results. Calls of active or inactive are those of the source. The calls were made as follows: active = growth percent below 10; inactive = the rest.", "data": [{"tested_on": "MDA-MB-468 breast", "assay": "NCI-60 one-dose screen, 48 h (100 = growth as untreated, 0 = no growth, -100 = all killed)", "details": "10 µM unless noted", "values": [{"smiles": "CC(=O)N1c2ccccc2NC2=C(C(=O)NC2(C)C)C1c1ccco1", "note": "(stereo not given)", "growth": "65.9%"}, {"smiles": "COc1ccc(-c2nn(-c3cccc(Cl)c3)cc2-c2c(C#N)c(=O)n3[nH]c(-c4ccccc4)nc3c2C#N)cc1", "growth": "97.6%"}, {"smiles": "CCOC(=O)C1=C(C)N=C2SC=C(c3ccccc3)N2[C@H]1c1cn[nH]c1-c1ccc(Cl)cc1", "growth": "22.4%"}, {"smiles": "O=C(CCCCCCNC(=O)C(O)(O)C(F)(F)F)Nc1ncc(-c2ccccc2)s1", "growth": "-25% (active)"}, {"smiles": "Cc1ccc(Nc2cc(=S)nc(N)[nH]2)cc1C", "growth": "84.8%"}, {"smiles": "CC(=O)[C@@H]1CC[C@]2(CO)CC[C@]3(C)[C@H](CC[C@@H]4[C@@]5(C)CCCNC(C)(C)[C@@H]5CC[C@]43C)[C@@H]12", "growth": "106%"}, {"smiles": "Cc1ccc(C(=O)C2=Cc3cc4ccccc4n3Cc3cnnn32)cc1", "growth": "100%"}, {"smiles": "Cc1ccc(-c2cc3nc(C(Cl)Cl)nc(-c4ccco4)n3n2)cc1", "growth": "-41.3% (active)"}, {"smiles": "N#CC1=C(N)Oc2c(ccc3ccccc23)C1c1ccccc1", "note": "(stereo not given)", "growth": "23.1%"}, {"smiles": "Cc1cc(C)c2c(n1)sc1c(Nc3ccc(OCc4ccccc4)cc3)ncnc12", "growth": "101%"}, {"smiles": "CC(=O)OCC1OC(OC(C)=O)C(OC(C)=O)C(OC(C)=O)C1OC(C)=O", "note": "(stereo not given)", "growth": "95.5% and 108%"}, {"smiles": "C[C@@]1(N2C(=O)OC[C@@H]2c2ccccc2)C(=O)N([C@H](CC(=O)N2CCC(N3CCCCC3)CC2)C(=O)NCc2cccc(C(F)(F)F)c2)[C@@H]1/C=C/c1ccccc1", "growth": "23.7%"}, {"smiles": "Nc1cccc(-c2nc3sccn3c2-c2ccnc(NCCNS(=O)(=O)c3ccc(C(F)(F)F)cc3)n2)c1", "growth": "51.4%"}, {"smiles": "Cc1ccc(-c2nc(N3CCNCC3)c3oc(-c4ccc(C)cc4)nc3n2)cc1", "growth": "-33.5% (active)"}, {"smiles": "COc1ccc(-c2nc3ccc(-c4nc5ccc(N6CCN(C)CC6)cc5[nH]4)cc3[nH]2)cc1OC", "growth": "-30.1% (active)"}, {"smiles": "Fc1ccc(-c2cn3c(-c4c[nH]c5ccc(Br)cc45)csc3n2)cc1", "growth": "74.9%"}, {"smiles": "C[C@@H]1C[C@H](N)C[C@H](c2ccncc2NC(=O)c2ccc(F)c(-c3c(F)cccc3F)n2)C1", "growth": "22.3%"}, {"smiles": "CN(C)c1ccc(/C=C2\\C=C(c3ccccc3)N(CCc3ccccc3)C2=O)cc1", "growth": "98.2%"}, {"smiles": "Oc1ccc(CCC2CCCC(CCc3ccc(OCCF)cc3)N2)cc1", "note": "(stereo not given)", "growth": "110%"}, {"smiles": "C#CCSc1nnnn1-c1ccc(Br)c(C)c1", "growth": "67.2%"}, {"smiles": "COc1cccc(N2CCN(c3ncnc4cc[nH]c34)CC2)c1", "growth": "18.8%"}, {"smiles": "COc1ccc(Br)c(/C=C2\\SC(=Nc3ccc(O)cc3)NC2=O)c1", "growth": "85%"}, {"smiles": "C#CCn1cc(C=C2C(=O)NC(=O)NC2=O)c2cc(Cl)ccc21", "growth": "41.9%"}, {"smiles": "COc1cccc(-c2cc(-c3cccc(Cl)c3)c(C#N)c(=O)[nH]2)c1", "growth": "70.1%"}, {"smiles": "CS(=O)(=O)c1nccc(-c2c(-c3ccc(F)c(OCc4ccccc4)c3)nc3sccn23)n1", "growth": "-68.8% (active)"}, {"smiles": "COC(=O)c1cc(-c2cccs2)c(C#N)c(N)c1C#N", "growth": "80.8%"}, {"smiles": "C[C@]12CCc3nc(Nc4ccccc4)sc3C1=CC[C@@H]1[C@@H]2CC[C@]2(C)/C(=N/NC(N)=S)CC[C@@H]12", "growth": "14.9%"}, {"smiles": "C[PH+](c1nc2ccccc2nc1[PH+](C)C(C)(C)C)C(C)(C)C.C[PH+](c1nc2ccccc2nc1[PH+](C)C(C)(C)C)C(C)(C)C.[Au+].[Cl-]", "note": "(stereo not given)", "growth": "-80.7% (active)"}, {"smiles": "O=C(NCCNC(c1ccccc1)C(NCCNC(=O)c1ccccc1)c1ccccc1)c1ccccc1", "note": "(stereo not given)", "growth": "81.5%"}, {"smiles": "O=S(=O)(Nc1nccs1)c1ccc(Nc2nc(-c3ccncc3)cs2)cc1", "growth": "101%"}, {"smiles": "Cc1ccc(/C=C/c2c(C(=O)/C=C/c3ccc(C(F)(F)F)cc3)c(C)nc3ccccc23)cc1", "growth": "-57.4% (active)"}, {"smiles": "NC(CS/C(Cl)=C/Cl)C(=O)O", "note": "(stereo not given)", "growth": "-38.5% (active)"}, {"smiles": "CC(C)(C)c1cc(C=O)cc(C(C)(C)C)c1O", "growth": "94.9%"}, {"smiles": "O=C(Nc1nc(-c2ccc(Cl)cc2)cs1)c1cc(-c2ccc(Br)cc2)nc2ccc(Cl)cc12", "growth": "98.7%"}, {"smiles": "O=S(=O)(Nc1ccc(-n2cnc3cc(-c4ccc(O)cc4)ccc32)cc1)C1CC1", "growth": "111%"}, {"smiles": "COc1ccc2[nH]cc(/C=C3/C(=O)Nc4ccc(F)cc43)c2c1", "growth": "79.1%"}, {"smiles": "CCOC(=O)C(Cc1ccccc1)n1c(O)c(/C=N/c2ncc(Cc3ccc(Cl)cc3Cl)s2)sc1=S", "note": "(stereo not given)", "growth": "-0.681% (active)"}, {"smiles": "Nc1ccc(Cl)c([N+](=O)[O-])c1", "growth": "98.5%"}, {"smiles": "COc1cc(CSc2nc3ccc(Cl)cc3c(=O)n2Cc2ccccc2)cc(OC)c1OC", "growth": "-13.1% (active)"}, {"smiles": "COc1ccc(CCc2nc3cc(-c4c(C)noc4C)ccc3n2CCN2CCOCC2)cc1", "growth": "9.69% (active)"}]}]}
